Experimental findings from PubChem BioAssay AID1508600 (Functional Genomics Laboratory (NCATS/FGL), 2020) are described below.

Screen size: about 53,000 sequences; about 3,700 (7%) were called active. This excerpt belongs to a sample that is enriched for actives. A number with no mark means an inactive call.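 How the source made its calls: active means gene knockdowns whose robust z-score for IL-1 alpha signal is at least 2 or at most -2, so actives lie on both sides; inactive means the rest.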

The assay is described as follows: Components of the Cytosolic LPS Sensing Pathway: Gene Identification via Genome-wide siRNA Screen.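 Further: robust z of the log signal after scaling to non-targeting control siRNA wells of the plate.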 Conditions: RAW264.7 macrophages, IL-1a HTRF, actives lie on both sides, screened at 100 nM (by protocol), cells primed 5 h with Pam3CSK4 first. In a few lines:
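RAW264.7; siRNA 100 nM final, RNAiMAX, 48h 37 degrees C; Pam3CSK4 5 h; LipidA + TransIT-TKO 24 h; IL-1a HTRF; CellTiter-Glo viability; robust z vs negative-control median.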
On the technique in general: In TR-FRET formats the signal depends on donor and acceptor labels being close together.
Turning to “CGGCACUAGGAAGCUUUUATT against Inpp5a”, the z-score was -0.185.

For the sequence GCAAUGACAGAACAUACAGTT against Cts7, the z-score is 1.67.

Take GCAGAUCCGAGACAAGUAUTT against Cplx2: the z-score was -1.91.

As to GGGAAAUGCUUCUAAAAAUTT against Pcdhb11, the z-score is 0.377.

With GGACCAAGGCUUUAUGAACTT against Crygn, the z-score is 0.404.

Turning to CUACGAGCCACUUCUGAGATT against Krt87, the z-score is -0.431.

For the sequence UUGGUUCAACCUCAUCAUATT against Olfr869, the z-score is 2.07 (active).

As for GGAACCUAAUUGAAUGGCUTT against Cmbl, the z-score was 0.985.

In the case of GUUAACCCUGAGCCUAAACTT against Spata3, the z-score was 0.356.

As for GGAAGCUCUUCAACUCUACTT against Vps4b, the z-score was 2.06 (active).

Take “GGAUAACUCCUUAUUUAACTT against Teddm3”: the z-score is 1.25.

Consider GGAAGACAAAGAUUCUAGUTT against Abcc1, for which the z-score is -1.06.

Regarding GCUGGAGAUGAUUGUCUGATT against Psmd8, the z-score is -1.22.

GGCAGCAGGAUGCAGAAAUTT against Ngef: the z-score was -2.43 (active).

Take GGUGGUUUAAGAAAUCAAATT against Dolpp1: the z-score was 0.34.

Regarding GUUCUGCUUUUUGUCAUAUTT against Olfr1431, the z-score was -0.79.

As for GGAACACAAAUUGUGCUUATT against Zfp462, the z-score is 0.199.

As to GGAAGCUGUCCAAAAUGAGTT against Hnf4a, the z-score is 2.55 (active).

As to GGAUCCAGAAAGUCCAGAUTT against Nt5c3b, the z-score was 0.918.

For CGUUACGUAAAUCUUGUGATT against Sstr2, the z-score is 0.227.

Take GGAAGCCACCUUAACAUUATT against Osgin1: the z-score was -0.814.

With GGGUGGACCUUCGGAAUUATT against Mrpl23, the z-score was 1.52.

For the sequence AGAAAUGCCUCUUCAGUGATT against Olfr884, the z-score is 1.59.

For GCUGCUUUCUUUGGAGGACTT against Olfr484, the z-score is 2.27 (active).

For GGAUCUUGACUUUGAUAUGTT against Trpm4, the z-score was 0.0632.

Consider GGUAGCACUUUGUAUUUUATT against Spg7, for which the z-score was 0.575.

Consider GCCUGGUUUCUCCCUCAAATT against Pkmyt1, for which the z-score is -0.567.

Take “CCUGACGAUCAAAUCACUGTT against Mvb12a”: the z-score was 0.0387.

As to CCAAAUGACUAGCACCAGUTT against Arl5c, the z-score was -2.22 (active).
